35 compounds from PubChem BioAssay (NCI) can be followed below.

Where “and” joins values, the source holds several entries; their conditions need not be identical. Equal values may be shown once. The panel holds about 83,000 compounds, 20% with a hit somewhere; the sample as a whole holds those more often.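 96-well plates, one dose, 48 hours. Percent growth reported; active if below 10.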 Calls of active or inactive are those of the source.

For the first assay, the system named is RPMI-8226 leukemia. Put plainly: NCI-60 one-dose screen, 48 h (100 = growth as untreated, 0 = no growth, -100 = all killed). The conditions noted are these: 10 µM. On the procedure:
Growth inhibition of the RPMI-8226 human tumor cell line is measured as a screen for anti-cancer activity. Cells are grown in 96 well plates and exposed to the test compound for 48 hours. Compounds are tested at a single concentration, which is 10^-5 M for most compounds. The reported endpoint is percent growth (GI% or GIPRCNT), where numbers from 0 - 100% represent growth inhibition, and numbers from -100% - 0 represent cell death. For example, a value of 40 represents 60% growth inhibition. A value of 0 means no net growth occurred over the course of the experiment. A value of -40 indicates 40% of cells at the beginning of the experiment died by the end of the experiment. A value of -100 means all cells are dead at the end of the experiment.
NCI-60 Human Tumor Cell Lines Screen was performed using the standard one-dose NCI protocol, which is described in more detail at https://dtp.cancer.gov/discovery_development/nci-60/default.htm.
Compounds with GIPRCNT values below 10 were considered active. Activity score was based on GIPRCNT using the following formula: […]
Score is 0 for GIPRCNT values of 100 or above, 50 for GIPRCNT values of 0, and 100 for GIPRCNT values of -100.
As to `O=C(O)c1c(Cl)c(Cl)c(Cl)c(Cl)c1-c1c2cc(I)c(=O)c(I)c-2oc2c(I)c(O)c(I)cc12`, the growth was 114% (inactive) and 90.6% (inactive) and 31.5% (inactive). Turning to `COc1ccc(-c2cscc2N)cc1`, the growth was 88.7% (inactive).

In the case of `O=C(Nc1cccc(Br)c1)Oc1cccc2cccnc12`, the growth is 99.2% (inactive).

For `O=C(Nc1c(Cl)cccc1Cl)Oc1cccc2cccnc12`, the growth was 45.7% (inactive). In the case of `CN(C)C(=O)c1ccc(SC(=S)NCc2ccccc2)cc1`, the growth is 107% (inactive).

The same assay, now with this note: 10 µM unless noted.
On to `COc1cc(/C=C(/C)C[N+](=O)[O-])ccc1O`, for which the growth was 64.3% (inactive). Turning to `CCCCCCCCCCCCCCCCCCOP(=O)([O-])OC1CC[N+](C)(C)CC1`, the growth is 6.44% (active) and -36.6% (active).

As for `Cn1c2c(c3ccccc31)CCN1C[C@@H]3CCCC[C@H]3C[C@@H]21`, the growth is 16.7% (inactive).

In the case of `CN(C)c1ccc(/C=N/N=C(\C#N)[S][Sn]([Cl])([c]2ccccc2)[c]2ccccc2)cc1`, the growth was -13.8% (active). As to `Cc1ccc(N=C=C(c2ccccc2)c2ccccc2)cc1`, the growth was 16.6% (inactive).

In the case of `Cc1c2ccccc2c(C)c2c1ccc1ccccc12`, the growth is 84.3% (inactive). Still for that read-out and setting: as for `C[N+](C)=c1ccc2nc3c(cc(NCCCNc4cc5oc6cc(=[N+](C)C)ccc-6nc5c5ccccc45)c4ccccc43)oc-2c1`, the figure is 2.21% (active); as for `N#CSCc1ccc(CSC#N)c(Cl)c1`, 41.9% (inactive).

As to `Nc1ncnc2c1ncn2C1OC(CO)C(O)C1O` (stereo not given), the growth is 101% (inactive) and 77.5% (inactive) and 112% (inactive).

As for `CCCCCCC(C)c1ccccc1O` (stereo not given) (tested in a mixture with another compound), the growth is 95.6% (inactive). Take `CN(C)c1ccc(N=Nc2cccc3ccccc23)cc1`: the growth was 72.5% (inactive). Take `CN1c2ccccc2C(C)(C)C12C=Cc1cc(O)ccc1O2` (stereo not given): the growth is -22.8% (active). Same read-out and setting: as for `O=C(Nc1cccc(Br)c1)Oc1ccc(Cl)c2cccnc12`, the figure is 3.35% [100 µM] (active). For `CC(=O)C(=Cc1ccc(C=C(C(C)=O)C(C)=O)cc1)C(C)=O`, the growth is 2.05% (active).

Consider `CCOC(=O)c1c(C)[nH]c(CO)c1C`, for which the growth is 97.8% (inactive). In the case of `C1=C(c2ccccc2)C(c2ccc(OCCN3CCCCC3)cc2)Oc2ccccc21` (stereo not given), the growth was 15.5% (inactive). On to `CC1OC(OC2C(OC3CCC4(C)C(CCC5(C)C4CC=C4C6CC(C)(C)CCC6(CO)C(O)CC45C)C3(C)C)OC(C(=O)O)C(OC3OC(COC4OC(CO)C(O)C(O)C4O)C(O)C(O)C3O)C2O)C(O)C(O)C1O` (stereo not given), for which the growth is -23.5% (active).

For `CCC(CC)COC(=O)c1ccc(O)c(O)c1`, the growth is 35.1% (inactive).

For `O=C(O)C1C2CC3C(OC(=O)C31)C2Br` (stereo not given), the growth was 102% (inactive) and 106% (inactive).

As for `CCOc1ccc(-c2nc3ccc(-c4nc5ccc(N6CCN(C)CC6)cc5[nH]4)cc3[nH]2)cc1`, the growth was -4.63% (active). Take `COC(=O)c1nc(=S)[nH]c(C(=O)OC)c1C(=O)c1ccccn1`: the growth is 52.8% (inactive). As to `CCC(c1cccc(O)c1)C(CC)c1cccc(O)c1` (stereo not given), the growth is 31.6% (inactive). Still for that read-out and setting: as for `O=C1C=CC(=O)N1C1c2ccccc2-c2ccccc21`, the figure is 90.7% (inactive).

For the compound `Nc1ccc(SSc2ccc(N)cc2)cc1`, the growth is 102% (inactive). Regarding `CNC(=O)N/N=C/c1ccc([N+](=O)[O-])o1`, the growth was 83.6% (inactive). Same read-out and setting: as for `NC(N)=N/N=C/c1ccc([N+](=O)[O-])o1`, the figure is 78.7% (inactive); as for `Cc1ccnc2c1ccc1c(C)ccnc12`, 17.4% (inactive); as for `CC(=O)Nc1cccc2cc(O)ccc12`, 120% (inactive) and 112% (inactive) and 106% (inactive). Turning to `COc1ccc2nc3cc(Cl)ccc3c(NCCNc3c4ccc(Cl)cc4nc4ccc(OC)cc34)c2c1`, the growth is -34.5% (active). With `O=C(Oc1cccc2cccnc12)c1ccccc1`, the growth is 83.3% (inactive) and 113% (inactive).

The assay is the same for the next values; noted with them: 100 µM.
As to `O=C(O)c1c(Cl)c(Cl)c(Cl)c(Cl)c1-c1c2cc(I)c(=O)c(I)c-2oc2c(I)c(O)c(I)cc12`, the growth is 24.3% (inactive). Still for that read-out and setting: next, `COc1ccc(-c2cscc2N)cc1`: 23.7% (inactive). Same read-out and setting: next, `O=C(Nc1cccc(Br)c1)Oc1cccc2cccnc12`: 1.75% (active). Consider `O=C(Nc1c(Cl)cccc1Cl)Oc1cccc2cccnc12`, for which the growth is 2.58% (active). Still for that read-out and setting: as for `CN(C)C(=O)c1ccc(SC(=S)NCc2ccccc2)cc1`, the figure is -27.3% (active).
